Laboratory results taken from publication PMC5540273 (PLoS ONE, 2017).
Like-named read-outs stand apart in the source and are kept apart here.

Tests used:
Conditions in all cases: n = 1
MAP4K4 = system: MAP4K4
MAP4K5 = system: MAP4K5
MAPKAPK2 = system: MAPKAPK2
MAPKAPK5 = system: MAPKAPK5
MARK1 = system: MARK1
MARK2 = system: MARK2
MARK3 = system: MARK3
MARK4 = system: MARK4
MAST1 = system: MAST1
MEK1 = system: T1, MEK1
T1 construct: gene MAP2K1

[1] = concentration: 1 μM, replicates: in singlicate
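Note: KINOMEscan kinase panel screen.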

Row | Compound | %Inh (MAP4K4; [1]) [%] | %Inh (MAP4K5; [1]) [%] | %Inh (MAPKAPK2; [1]) [%] | %Inh (MAPKAPK5; [1]) [%] | %Inh (MARK1; [1]) [%] | %Inh (MARK2; [1]) [%] | %Inh (MARK3; [1]) [%] | %Inh (MARK4; [1]) [%] | %Inh (MAST1; [1]) [%] | %Inh (MEK1; [1]) [%] | %Inh (MAP4K4; 1 µM) [%] | %Inh (MAP4K5; 1 µM) [%] | %Inh (MAPKAPK2; 1 µM) [%] | %Inh (MAPKAPK5; 1 µM) [%] | %Inh (MARK1; 1 µM) [%] | %Inh (MARK2; 1 µM) [%] | %Inh (MARK3; 1 µM) [%] | %Inh (MARK4; 1 µM) [%] | %Inh (MAST1; 1 µM) [%] | %Inh (MEK1; 1 µM) [%]
1 | Cc1nnc(-c2ccc3occ(-c4ccc(S(C)=O)cc4)c3c2)[nH]1 (stereo not drawn) | 0 | 0 | 0 | 20 | 21 | 22 | 0 | 19 | 7 | 8 | – | – | – | – | – | – | – | – | – | –
2 | Cn1ccc2ncnc(Oc3cccc(C(=O)Nc4ccccc4)c3)c21 | 8 | 0 | 0 | 12 | 13 | 0 | 0 | 6 | 35 | 1 | – | – | – | – | – | – | – | – | – | –
3 | Cc1ccccc1-n1cnc2c(N)ncnc21 [SKF-97510] | 0 | 0 | 0 | 0 | 0 | 0 | 0 | 0 | 12 | 0 | – | – | – | – | – | – | – | – | – | –
4 | COc1cccc(NC(=O)NC2CCN(c3ccnc(Nc4ccc(F)cc4)n3)C2)c1 (stereo not drawn) [GSK1379721] | 83 | 96.7 | 0 | 0 | 0 | 0 | 9 | 0 | 17 | 31 | – | – | – | – | – | – | – | – | – | –
5 | C[C@@H]1CCCCN1c1cc(-c2ccc3c(N)n[nH]c3c2)nc(N)n1 [GSK2258759] | 0 | 0 | 4 | 0 | 0 | 0 | 0 | 0 | 0 | 27 | – | – | – | – | – | – | – | – | – | –
6 | CCn1c(-c2cccnc2O)nc2cnccc21 [SB-736715] | 0 | 0 | 16 | 0 | 0 | 15 | 0 | 0 | 13 | 0 | – | – | – | – | – | – | – | – | – | –
7 | Cl.Oc1ccc(-c2nc(-c3ccccc3)[nH]c2-c2ccncc2)cc1 [SB-428218] | 0 | 0 | 13 | 0 | 0 | 0 | 0 | 0 | 0 | 0 | – | – | – | – | – | – | – | – | – | –
8 | O=C(Nc1ccc2c(c1)OCO2)NC1CCN(c2ccnc(Nc3ccc(F)cc3)n2)C1 (stereo not drawn) [GSK1379724] | 8 | 0 | 5 | 0 | 0 | 0 | 0 | 0 | 0 | 0 | – | – | – | – | – | – | – | – | – | –
9 | CC(=O)Nc1nc2cnc(Nc3cc(NC(=O)c4cccc(CCC#N)c4)ccc3C)nc2s1 | 0 | 0 | 11 | 3 | 14 | 0 | 0 | 12 | 0 | 0 | – | – | – | – | – | – | – | – | – | –
10 | Cc1ccc(NC(=O)Nc2cccc(C(F)(F)F)c2)cc1 [GSK955403] | – | – | – | – | – | – | – | – | – | – | 0 | 0 | 0 | 0 | 0 | 0 | 0 | 4 | 21 | 5
11 | COc1ccc(Nc2nccc(NCCNC(=O)Nc3ccccc3F)n2)cc1 [GSK1379901] | 0 | 0 | 25 | 0 | 0 | 0 | 0 | 11 | 0 | 0 | – | – | – | – | – | – | – | – | – | –
12 | Cc1cccc(-c2cc(Nc3ccncc3)c3ccccc3n2)n1 [GSK223675] | 0 | 0 | 13 | 0 | 0 | 0 | 0 | 0 | 0 | 0 | – | – | – | – | – | – | – | – | – | –
13 | COc1ccccc1CNC(=O)c1cc(C(=O)c2ccccc2C)c[nH]1 [GSK364507] | 6 | 0 | 26 | 0 | 89 | 0 | 0 | 50 | 0 | 0 | – | – | – | – | – | – | – | – | – | –
14 | O=C(Nc1n[nH]c2nc(-c3nccs3)c(Br)cc12)C1CC1 [SB-742251] | 4 | 1 | 0 | 0 | 0 | 0 | 0 | 0 | 20 | 0 | – | – | – | – | – | – | – | – | – | –
15 | CC(C)(C)c1ccc(C(=O)Nc2cn3cc(-c4cccnc4)ccc3n2)cc1 | 15 | 0 | 0 | 0 | 36 | 27 | 0 | 38 | 0 | 3 | – | – | – | – | – | – | – | – | – | –
16 | Cn1ccc2ncnc(Oc3ccc(NC(=O)Nc4ccccc4)cc3)c21 | 0 | 0 | 0 | 0 | 11 | 0 | 50 | 10 | 18 | 0 | – | – | – | – | – | – | – | – | – | –
17 | Cc1cccc(-c2nc(C)cc(Nc3ccncc3)n2)n1 [GSK257997] | 2 | 0 | 20 | 0 | 0 | 0 | 4 | 0 | 0 | 0 | – | – | – | – | – | – | – | – | – | –
18 | NC(=O)c1nnc2ccccc2c1N | 12 | 11 | 0 | 0 | 12 | 0 | 0 | 19 | 1 | 40 | – | – | – | – | – | – | – | – | – | –
